Reference: PubChem BioAssay (Tox21)
Several values for one entry are separate records, joined by “and”; a condition that tells them apart may be missing. Equal entries are not always repeated. Records with an inconclusive call do not appear. Where a call stands in place of a potency, no number is given. Activity calls are given as the source filed them. Calls come from the whole dose curve; as a rule, active = well fitted cell-killing curve with a large enough effect in the repeat runs; inconclusive = weak or mixed curves, or effect the other way; inactive = flat fitted curve, though single readings scatter.

Experiments:
[1] = cAMP Responsive Elements (CRE) small molecule antagonists, cell-based qHTS assay: qHTS cell viability counter screen (AID 2060913); note: nearly all actives have a fitted effect of over 40% in size
Summary of the method: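 Cytotoxicity counter screen multiplexed with the CRE-bla antagonist read: HEK293T cells in DMEM with dialyzed FBS and 25 mM HEPES were treated 3 hrs under 0.25 uM final NKH477, then viability measured by CellTiter-Glo luminescence.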

[2] = cAMP Responsive Elements (CRE) small molecule agonists, cell-based qHTS assay: qHTS cell viability counter screen (AID 2060914);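 note: viability read after 3 h of compound exposure; nearly all actives have a fitted effect of over 50% in size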
Summary of the method: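 HEK 293T CRE-bla; DMEM + 10% dialyzed FBS, 25 mM HEPES; 18 h pre-incubation; compound 3 h, 37 °C/5% CO2; CellTiter-Glo added after reporter read; luminescence after 30 min RT.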
Potency is the fitted concentration of half-maximal effect.

## CN(C)CCc1ccc(O)cc1
[1]
  Potency: inactive
[2]
  Potency: inactive

## CCC(C)Cl (stereo not drawn)
[1]
  Potency: inactive
[2]
  Potency: inactive

## Clc1ccc(Cl)c(Cl)c1
[1]
  Potency: inactive
[2]
  Potency: inactive

## O=S1(=O)OCCO1
[1]
  Potency: inactive
[2]
  Potency: inactive

## O=Cc1ccco1
[1]
  Potency: inactive
[2]
  Potency: inactive

## Cc1c(F)c(F)c(COC(=O)C2C(/C=C(\Cl)C(F)(F)F)C2(C)C)c(F)c1F (stereo not drawn)
[1]
  Potency: inactive
[2]
  Potency: inactive

## C#CCO
[1]
  Potency: inactive
[2]
  Potency: inactive

## O=C1C2CC=CCC2C(=O)N1SC(Cl)(Cl)Cl (stereo not drawn)
[1]
  Potency: inactive
[2]
  Potency: inactive

## CCOC(=O)C(Cl)Cc1cc(-n2nc(C)n(C(F)F)c2=O)c(F)cc1Cl (stereo not drawn)
[1]
  Potency: inactive
[2]
  Potency: inactive

## C=CC(=O)[O][Sn]([CH2]CCC)([CH2]CCC)[CH2]CCC
[1]
  Potency: 8.63 µM (active)
[2]
  Potency: 6.86 µM (active)

## CCCN(CCCl)c1c([N+](=O)[O-])cc(C(F)(F)F)cc1[N+](=O)[O-]
[1]
  Potency: inactive
[2]
  Potency: inactive

## COC(=O)c1ccccc1S(=O)(=O)NC(=O)N(C)c1nc(C)nc(OC)n1
[1]
  Potency: inactive
[2]
  Potency: inactive

## CCOC(=O)CC(=O)CCl
[1]
  Potency: inactive
[2]
  Potency: inactive

## Cc1ccc2ccccc2c1
[1]
  Potency: inactive
[2]
  Potency: inactive

## C=CCOC(C)=O
[1]
  Potency: inactive
[2]
  Potency: inactive

## CC(C)(C)C(=O)C(Cl)Cl
[1]
  Potency: inactive
[2]
  Potency: inactive

## CN1CCC(N(Cc2ccccc2)c2ccccc2)CC1
[1]
  Potency: inactive
[2]
  Potency: inactive

## [Cl][Hg][c]1ccccc1
[1]
  Potency: 19.3 µM (active)
[2]
  Potency: 30.6 µM (active)

## CCC(C)(C)c1ccc(O)c(C(C)(C)CC)c1
[1]
  Potency: 27.3 µM (active)
[2]
  Potency: 30.3 µM (active) and 24.3 µM (active)

## CCCCCCCCCCCCCl
[1]
  Potency: inactive
[2]
  Potency: inactive

## CNC(=O)Oc1cccc(C(C)C)c1
[1]
  Potency: inactive
[2]
  Potency: inactive

## CC(Cc1ccc2c(c1)OCO2)NO (stereo not drawn)
[1]
  Potency: inactive
[2]
  Potency: inactive

## Oc1ccc(Cl)cc1
[1]
  Potency: inactive
[2]
  Potency: inactive

## O=[N+]([O-])c1cc([As](=O)(O)O)ccc1O
[1]
  Potency: inactive
[2]
  Potency: inactive

## COc1ccc2c3c1O[C@H]1[C@H](O)CC[C@H]4[C@@H](C2)N(C)CC[C@@]341
[1]
  Potency: inactive
[2]
  Potency: inactive

## CN1CCc2cc3c(cc2C1O)OCO3 (stereo not drawn)
[1]
  Potency: inactive
[2]
  Potency: inactive

## O=C(Cl)/C=C/C(=O)Cl
[1]
  Potency: inactive
[2]
  Potency: inactive

## O=C(O)C(F)(F)C(F)(F)C(F)(F)C(F)(F)C(F)(F)C(F)(F)C(F)(F)C(F)(F)C(F)(F)C(F)(F)F
[1]
  Potency: inactive
[2]
  Potency: inactive

## O=S(=O)(Cl)Cl
[1]
  Potency: inactive
[2]
  Potency: inactive

## CC/C(=N\OC/C=C/Cl)C1=C(O)CC(C2CCOCC2)CC1=O (stereo not drawn)
[1]
  Potency: inactive
[2]
  Potency: inactive

## ClC(Br)Br
[1]
  Potency: inactive
[2]
  Potency: inactive

## Sc1ccccc1Cl
[1]
  Potency: inactive
[2]
  Potency: inactive

## CC[N+](CC)(CC)CC
[1]
  Potency: inactive
[2]
  Potency: inactive

## CC1=C(C(=O)O)N2C(=O)[C@@H](N)[C@H]2SC1
[1]
  viability change, negative = cytotoxic: 6.72% [at 18.9 µM] (inactive)
[2]
  activity change, negative = cytotoxicity: 16% [at 18.9 µM] (inactive)

## Nc1ccc(Cl)cc1C(=O)c1ccccc1F
[1]
  Potency: inactive
[2]
  Potency: inactive

## CCC(=O)OC1(c2ccccc2)CCN(C)CC1
[1]
  Potency: inactive
[2]
  Potency: inactive

## C=C1C[C@@H]2[C@H](CC[C@]3(C)C(=O)CC[C@@H]23)[C@@]2(C)C=CC(=O)C=C12
[1]
  Potency: inactive
[2]
  Potency: inactive

## CSc1nc(NC(C)C)nc(NC(C)C)n1
[1]
  Potency: inactive
[2]
  Potency: inactive

## CCOP(=O)(O)C(N)=O
[1]
  Potency: inactive
[2]
  Potency: inactive

## CS/C(C)=N/OC(=O)N(C)SN(C)C(=O)O/N=C(\C)SC
[1]
  Potency: inactive
[2]
  Potency: inactive

## CNc1cnn(-c2cccc(C(F)(F)F)c2)c(=O)c1Cl
[1]
  Potency: inactive
[2]
  Potency: inactive

## COC(=O)Nc1cccc(OC(=O)Nc2cccc(C)c2)c1
[1]
  Potency: inactive
[2]
  Potency: inactive

## ClCBr
[1]
  Potency: inactive
[2]
  Potency: inactive

## CC(C)(C)NCC(O)c1cc(Cl)c(N)c(C(F)(F)F)c1 (stereo not drawn)
[1]
  Potency: inactive
[2]
  Potency: inactive

## O=NN1CCCCCC1
[1]
  Potency: inactive
[2]
  Potency: inactive

## O=C(NC(=O)c1c(F)cccc1F)Nc1ccc(Cl)cc1
[1]
  Potency: inactive
[2]
  Potency: inactive

## CCCCNP(N)(N)=S
[1]
  Potency: inactive
[2]
  Potency: inactive

## CCCCCCCCP(=O)(O)O
[1]
  Potency: inactive
[2]
  Potency: inactive

## COc1cccc(C(=O)NN(C(=O)c2cc(C)cc(C)c2)C(C)(C)C)c1C
[1]
  Potency: inactive
[2]
  Potency: inactive

## Nc1c(Oc2ccccc2)cc(O)c2c1C(=O)c1ccccc1C2=O
[1]
  Potency: inactive
[2]
  Potency: inactive

## CCCCC/C=C\C/C=C\C/C=C\C/C=C\CCCC(=O)NCC(=O)O
[1]
  Potency: inactive
[2]
  Potency: inactive

## CCOc1ccc(N)cc1
[1]
  Potency: inactive
[2]
  Potency: inactive

## ClC1=C(Cl)[C@]2(Cl)[C@H]3[C@H]([C@H]4C=C[C@H]3C4)[C@@]1(Cl)C2(Cl)Cl
[1]
  Potency: inactive
[2]
  Potency: inactive

## COC(=O)c1ccccc1CS(=O)(=O)NC(=O)Nc1nc(OC)cc(OC)n1
[1]
  Potency: inactive
[2]
  Potency: inactive

## CCOC(=O)CC(SP(=S)(OC)OC)C(=O)OCC (stereo not drawn)
[1]
  Potency: inactive
[2]
  Potency: inactive

## O=C1c2ccccc2C(=O)c2ccccc21
[1]
  viability change, negative = cytotoxic: 7.37% [at 18.9 µM] (inactive)
[2]
  activity change, negative = cytotoxicity: 0.739% [at 18.9 µM] (inactive)

## CN/C(=N\[N+](=O)[O-])NCc1cnc(Cl)s1
[1]
  Potency: inactive
[2]
  Potency: inactive

## C=CC(C)(CCC=C(C)C)OC(=O)c1ccccc1N (stereo not drawn)
[1]
  Potency: inactive
[2]
  Potency: inactive

## Cc1cccc(OP(=O)(Oc2cccc(C)c2)Oc2cccc(C)c2)c1
[1]
  Potency: inactive
[2]
  Potency: inactive

## C[C@H](CN1CCOCC1)C(C(=O)N1CCCC1)(c1ccccc1)c1ccccc1
[1]
  Potency: inactive
[2]
  Potency: inactive

## S=C1NCCN1
[1]
  Potency: inactive
[2]
  Potency: inactive

## Cc1ncc2n1-c1ccc(Cl)cc1C(c1ccccc1F)=NC2
[1]
  Potency: inactive
[2]
  Potency: inactive

## CCOP(O)OCC
[1]
  Potency: inactive
[2]
  Potency: inactive

## CCCCOP(=O)(CCCC)OCCCC
[1]
  Potency: inactive
[2]
  Potency: inactive

## CCCCCCCCCCCCBr
[1]
  Potency: inactive
[2]
  Potency: inactive

## Oc1ccc2ccc3cccc4ccc1c2c34
[1]
  Potency: inactive
[2]
  Potency: inactive

## Oc1ccccc1-c1ccccc1
[1]
  Potency: inactive
[2]
  Potency: inactive

## CC(C)(Cl)Cl
[1]
  Potency: inactive
[2]
  Potency: inactive

## C1CCC(C2CCCCC2)CC1
[1]
  Potency: inactive
[2]
  Potency: inactive

## O=C(O)c1ccc(=O)[nH]c1
[1]
  Potency: inactive
[2]
  Potency: inactive

## C1CN2CCC1CC2
[1]
  Potency: inactive
[2]
  Potency: inactive

## CN(N=O)C(N)=O
[1]
  Potency: inactive
[2]
  Potency: inactive

## CCC(C)Nc1c([N+](=O)[O-])cc(C(C)(C)C)cc1[N+](=O)[O-] (stereo not drawn)
[1]
  Potency: inactive
[2]
  Potency: inactive

## CCCCCCC[CH2][Sn]([Cl])([Cl])[CH2]CCCCCCC
[1]
  Potency: inactive
[2]
  Potency: inactive

## CCOP(=S)(OCC)SCS(=O)(=O)CC
[1]
  Potency: inactive
[2]
  Potency: inactive

## O=[N+]([O-])c1ccc2ccc3cccc4ccc1c2c34
[1]
  Potency: inactive
[2]
  Potency: inactive

## C=CCOC(Cn1ccnc1)c1ccc(Cl)cc1Cl (stereo not drawn)
[1]
  Potency: inactive
[2]
  Potency: inactive

## CC1Sc2c(C(=O)O)c(=O)c3cc(F)c(N4CCNCC4)cc3n21 (stereo not drawn)
[1]
  Potency: inactive
[2]
  Potency: inactive

## CN(CCO)CCO
[1]
  Potency: inactive
[2]
  Potency: inactive

## Cc1ccn2nc(S(=O)(=O)Nc3c(F)cccc3F)nc2n1
[1]
  Potency: inactive
[2]
  Potency: inactive

## Oc1cc(Cl)ccc1Oc1ccc(Cl)cc1Cl
[1]
  Potency: 44.3 µM (active)
[2]
  Potency: 62.6 µM (active)

## Cl/C=C\CCl
[1]
  Potency: inactive
[2]
  Potency: inactive

## CNC(=O)Oc1cc(C)cc(C(C)C)c1
[1]
  Potency: inactive
[2]
  Potency: inactive

## O=[N+]([O-])[O-].[Tl+]
[1]
  Potency: inactive
[2]
  Potency: inactive

## O=C(Cc1ccccc1)OCc1ccccc1
[1]
  Potency: inactive
[2]
  Potency: inactive

## O=C(O)COc1ccc(Cl)cc1
[1]
  Potency: inactive
[2]
  Potency: inactive

## Brc1c(Br)c(Br)c(Oc2c(Br)c(Br)c(Br)c(Br)c2Br)c(Br)c1Br
[1]
  viability change, negative = cytotoxic: -10% [at 18.9 µM] (inactive)
[2]
  activity change, negative = cytotoxicity: 4.51% [at 18.9 µM] (inactive)

## CCCCCCI
[1]
  Potency: inactive
[2]
  Potency: inactive

## NNC(N)=S
[1]
  Potency: inactive
[2]
  Potency: inactive

## CCOC(=O)c1ccccc1N
[1]
  Potency: inactive
[2]
  Potency: inactive

## NNC(N)=O
[1]
  Potency: inactive
[2]
  Potency: inactive

## COc1cc(Cl)c(OC)cc1Cl
[1]
  Potency: inactive
[2]
  Potency: inactive

## c1cncc([C@@H]2CCCCN2)c1
[1]
  Potency: inactive
[2]
  Potency: inactive

## O=C(NC(=O)c1c(F)cccc1F)Nc1cc(Cl)c(OC(F)(F)C(F)C(F)(F)F)cc1Cl (stereo not drawn)
[1]
  Potency: inactive
[2]
  Potency: inactive

## ClC1=C(Cl)[C@]2(Cl)[C@@H]3[C@@H](Cl)[C@@H](Cl)C[C@@H]3[C@@]1(Cl)C2(Cl)Cl
[1]
  Potency: inactive
[2]
  Potency: inactive

## Clc1ccc(C2(Cn3cncn3)OCCO2)c(Cl)c1
[1]
  Potency: inactive
[2]
  Potency: inactive

## CC#C[C@]1(O)CC[C@H]2[C@@H]3C[C@H](C)C4=CC(=O)CC[C@]4(C)[C@H]3CC[C@@]21C
[1]
  Potency: inactive
[2]
  Potency: inactive

## O=Cc1ccc(Cl)cc1Cl
[1]
  Potency: inactive
[2]
  Potency: inactive

## c1cc2c3c(cccc3c1)CC2
[1]
  Potency: inactive
[2]
  Potency: inactive
